Data on 14 compounds can be found in PubChem BioAssay (Tox21).

Each structure is given as a SMILES string. Inconclusive results are not listed. The source made the active and inactive calls. Unless noted, calls come from the whole dose curve; as a rule, active = well fitted curve in the direction sought with a large enough effect in the repeat runs; inconclusive = weak or mixed curves; inactive = no such curve, though single readings can be large; an effect the other way counts as inactive or inconclusive.

Assay [1] can be described thus: qHTS assay for small molecules that induce genotoxicity in human embryonic kidney cells expressing luciferase-tagged ATAD5 (AID 651632). Note: nearly all actives have a fitted effect of over 15% in size. The gist of the method:
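Test compounds were delivered by pin tool onto HEK293T reporter cells (2,000/well) expressing ATAD5 fused to luciferase. After 16 hr at 37C, 5% CO2, Amplite was added for 30 min at room temperature and luminescence was measured.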

The nature of assay [2]: qHTS assay for small molecule agonists of the p53 signaling pathway - cell viability (AID 651633; calls by dose curve; note: nearly all actives have a fitted effect of over 30% in size; note: potency is the fitted concentration of half-maximal effect). A digest of the protocol: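 Viability counter-read: CellTiter-Glo luminescence (30 min, room temperature) in the same p53RE-bla plates. These plates had been exposed to compounds for 16 h at 37 C.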
(In general: Quantitative high-throughput screening tests each substance at several concentrations.)

Assay [3] can be described thus: qHTS assay for small molecules that induce genotoxicity in human embryonic kidney cells expressing luciferase-tagged ATAD5 - cell viability (AID 651634; calls by dose curve; note: nearly all actives have a fitted effect of over 25% in size; note: potency is the fitted concentration of half-maximal effect). A digest of the protocol:
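Quantitative high-throughput format. HEK293T cells expressing ATAD5 fused to luciferase were plated at 2,000 cells/well and treated 15.5 hr with compound versus DMSO. Viability was determined by fluorescent live-cell protease substrate, 30 min at 37C.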

A short description of assay [4]: qHTS assay for small molecule disruptors of the mitochondrial membrane potential - cell viability (AID 720634; calls by dose curve;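 note: human HepG2 liver cancer cells; series mostly up to about 83 µM; nearly all actives have a fitted effect of over 20% in size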). The gist of the method: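 Same-well counter-screen: following the MMP dye addition, CellTiter-Glo was added to 1 hr compound-treated HepG2 cells and luminescence read after 30 min at room temperature.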
The nature of assay [5]: qHTS assay to test for compound auto fluorescence at 590 nm (red) in HepG2 cells (AID 720674). A digest of the protocol: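 We screened compounds on adherent HepG2 cells, incubating them for an hour at 37 C in 5% CO2 before reading emission at 590 nm under 540 nm excitation; values reflect equivalence to Rose Bengal sodium fluorescence.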
Assay [6] can be described thus: qHTS assay to test for compound auto fluorescence at 535 nm (green) in HepG2 cells (AID 720675).
The nature of assay [7]: qHTS assay to test for compound auto fluorescence at 590 nm (red) in HEK293 cells (AID 720679). The gist of the method:
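Autofluorescence equivalency to Rose Bengal sodium, 540/590nm, in HEK293 cells exposed overnight to 23 nL compound per well.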

Assay [8] is described as follows: qHTS assay to test for compound auto fluorescence at 535 nm (green) in HEK293 cells (AID 720680).
Assay [9] can be described thus: qHTS assay to test for compound auto fluorescence at 460 nm (blue) in HEK293 cell free culture (AID 720681). A digest of the protocol: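 Blue fluorescence (Ex 405/Em 460 nm, triamterene-equivalent) was read immediately after pin transfer of compound or DMSO into medium (DMEM, 10% FBS) without cells.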
A short description of assay [10]: qHTS assay to test for compound auto fluorescence at 535 nm (green) in HEK293 cell free culture (AID 720682). The gist of the method: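 Green-label autofluorescence (485 nm excitation, 535 nm emission) measured on compound added to cell-free culture medium (DMEM, 10% FBS). Output is expressed relative to fluorescein.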
Assay [11] can be described thus: qHTS assay to test for compound auto fluorescence at 590 nm (red) in HEK293 cell free culture (AID 720683). A digest of the protocol:
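Red-channel autofluorescence of compounds in culture medium (DMEM, 10% FBS), no cells, measured at 540/590 nm. Rose Bengal sodium is the reference fluorophore for equivalence.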

A short description of assay [12]: qHTS assay to test for compound auto fluorescence at 590 nm (red) in HepG2 cell free culture (AID 720684). A digest of the protocol: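 Cell-free; medium MEM + 10% FBS; compound or DMSO added by pintool; read Ex 540/Em 590 nm; Rose Bengal sodium as red reference fluorophore.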
The nature of assay [13]: qHTS assay to test for compound auto fluorescence at 460 nm (blue) in HepG2 cell free culture (AID 720685). The gist of the method:
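Cell-free plates of MEM plus 10% FBS received 23 nL compound or DMSO vehicle; blue-channel (405/460 nm) intensity scored against triamterene as reference fluorophore.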

The nature of assay [14]: qHTS assay to test for compound auto fluorescence at 535 nm (green) in HepG2 cell free culture (AID 720686).
Assay [15] can be described thus: qHTS assay to test for compound auto fluorescence at 460 nm (blue) in HepG2 cells (AID 720687). A digest of the protocol:
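Blue-channel autofluorescence (Ex/Em 405/460 nm, triamterene-equivalent) was measured after 1 hr compound exposure at 37 C, 5% CO2. Cells were HepG2, plated overnight at 37 C in MEM plus 10% FBS.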

Assay [16] is described as follows: qHTS assay to test for compound auto fluorescence at 460 nm (blue) in HEK293 cells (AID 720678). A digest of the protocol: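 Auto fluorescence in the blue band was quantified as triamterene equivalency. HEK293 cells were seeded at 2,000/well, dosed after a 4-5 hr attachment, and kept overnight at 37C before the 405/460 nm reading.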
Assay [17] deals with Glucocorticoid receptor (Homo sapiens) (UniProt P04150). The experiment in a line: qHTS assay to identify small molecule agonists of the glucocorticoid receptor (GR) signaling pathway (AID 720691; active = well fitted activation curve with a large enough effect in the signal ratio in the repeat runs, not every such curve was filed as active; the % refers to the signal ratio). A digest of the protocol:
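A HeLa cervical cancer line expressing GR and a glucocorticoid response element-driven beta-lactamase gene is treated with compounds for 18 h; LiveBLAzer B/G FRET substrate is then applied and fluorescence read.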

For assay [18] the target is unchanged. Briefly: qHTS assay to identify small molecule antagonists of the glucocorticoid receptor (GR) signaling pathway (AID 720692; active = well fitted inhibition curve with a large enough effect in the signal ratio in the repeat runs, not every such curve was filed as active; the % refers to the signal ratio; note: potency is the fitted concentration of half-maximal effect). The gist of the method: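 GRE-bla HeLa line, dex-stimulated (5 nM final). Compound exposure 18 h, 37 C. Beta-lactamase FRET read after 2 h RT substrate.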
The nature of assay [19]: qHTS assay for small molecule disruptors of the mitochondrial membrane potential (AID 720635). Note: potency is the fitted concentration of half-maximal effect. The gist of the method: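 Mitochondrial membrane potential tracked with Mito-MPS dye, red aggregates (ex 540/em 590 nm) against green monomers (ex 490/em 535 nm). Compound treatment 1 hr at 37C, dye 30 min in HepG2.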

Glucocorticoid receptor (Homo sapiens), sequence (P04150 whole entry, looked up): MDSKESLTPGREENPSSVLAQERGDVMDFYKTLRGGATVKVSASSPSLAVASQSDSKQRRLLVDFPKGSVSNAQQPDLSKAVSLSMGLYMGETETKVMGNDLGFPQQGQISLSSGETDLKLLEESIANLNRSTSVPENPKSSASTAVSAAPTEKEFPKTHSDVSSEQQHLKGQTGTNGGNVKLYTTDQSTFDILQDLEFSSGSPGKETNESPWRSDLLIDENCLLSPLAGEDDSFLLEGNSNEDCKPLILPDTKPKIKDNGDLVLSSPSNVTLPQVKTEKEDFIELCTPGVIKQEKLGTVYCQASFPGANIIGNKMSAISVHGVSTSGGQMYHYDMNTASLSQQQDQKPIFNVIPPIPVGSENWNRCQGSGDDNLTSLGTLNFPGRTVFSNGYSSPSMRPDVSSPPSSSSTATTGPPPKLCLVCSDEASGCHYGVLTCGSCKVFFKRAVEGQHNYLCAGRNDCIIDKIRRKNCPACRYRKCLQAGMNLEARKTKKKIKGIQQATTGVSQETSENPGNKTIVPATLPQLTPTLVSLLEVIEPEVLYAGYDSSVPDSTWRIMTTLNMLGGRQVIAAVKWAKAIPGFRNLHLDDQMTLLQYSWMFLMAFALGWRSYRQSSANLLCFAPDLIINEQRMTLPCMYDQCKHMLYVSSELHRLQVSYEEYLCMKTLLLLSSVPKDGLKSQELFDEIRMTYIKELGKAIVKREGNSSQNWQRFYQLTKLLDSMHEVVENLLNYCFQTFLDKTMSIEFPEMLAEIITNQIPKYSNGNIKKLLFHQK

Regarding `CN1C(=O)C(O)N=C(c2ccccc2)c2cc(Cl)ccc21` (stereo not drawn), the Potency entry in assay [1], in [2], in assay [3] and in assay [4] was “inactive” each time. For the same compound, the result in assay [5], in assay [6], in assay [7], in [8], in [9] and in [10] was inactive. Besides, the outcome in assay [11], in assay [12], in assay [13], in [14] and in [15] was inactive.

In the case of `COP(=S)(OC)Oc1cc(Cl)c(I)cc1Cl`, the Potency entry in assay [1], in [2] and in [3] was “inactive” throughout. For the same compound, the compound was classed as inactive in assay [5], in [6], in assay [16], in assay [8], in [9] and in [10]. Further, the compound was called inactive in assay [11], in assay [12], in assay [13], in assay [14] and in assay [17]. The Potency in [18] is 24.5 µM (active).

`COP(=O)(OC)O/C(=C/Cl)c1cc(Cl)c(Cl)cc1Cl`: the Potency entry in [1], in [2], in assay [3] and in assay [4] was “inactive” throughout. Moreover, the outcome in assay [5], in assay [6], in assay [16], in [7], in [8] and in assay [10] was inactive. The result in assay [11], in assay [12], in assay [13] and in assay [14] was inactive.

On to `O=C(NC(=O)c1c(F)cccc1F)Nc1cc(Cl)c(Oc2ncc(C(F)(F)F)cc2Cl)c(Cl)c1`, for which the Potency entry in assay [1] and in assay [3] was “inactive” in each case. The Potency in assay [2] is 7.37 µM (active). Further, the result in assay [5], in assay [6], in assay [16], in [8], in assay [9] and in [10] was inactive. Besides, the result in [11], in assay [12], in assay [13], in assay [14], in assay [15] and in assay [17] was inactive.

On to `O=[Se]=O`, for which the Potency entry in [1], in [2] and in assay [18] was “inactive” throughout. Moreover, the Potency in assay [3] is 0.764 µM (active). The call in [6], in assay [16], in assay [7], in [8], in [9] and in assay [10] was inactive. In addition, the outcome in [11], in assay [12], in assay [13], in assay [14], in assay [15] and in assay [17] was inactive.

Take `CC(=O)c1cc2c(cc1C)C(C)(C)C(C)CC2(C)C` (stereo not drawn): the Potency entry in [1] and in assay [3] was “inactive” throughout. Also, the values for the Potency in assay [2] and in assay [19] were 61.1 µM (active) and 54.5 µM (active), respectively. The outcome in assay [6], in assay [16], in [7], in [8], in assay [9] and in assay [11] was inactive. The compound was called inactive in assay [12], in [13], in [14] and in [15].

On to `CCOP(=S)(OCC)Oc1cc(Cl)c(Br)cc1Cl`, for which the Potency entry in assay [1], in assay [2] and in [3] was “inactive” throughout. For the same compound, the compound was classed as inactive in assay [5], in assay [6], in [7], in assay [8], in [9] and in assay [10]. The result in assay [11], in assay [12], in [13], in [14] and in assay [15] was inactive.

`CC(O)(CS(=O)(=O)c1ccc(F)cc1)C(=O)Nc1ccc(C#N)c(C(F)(F)F)c1` (stereo not drawn): the Potency result in [1], in assay [2], in assay [3] and in [18] was “inactive” each time. The compound was classed as inactive in [5], in [6], in assay [16], in assay [8], in assay [9] and in [10]. The call in assay [11], in assay [12], in [13], in assay [14], in [15] and in [17] was inactive.

`COC(=O)C(C)N(C(=O)Cc1ccccc1)c1c(C)cccc1C` (stereo not drawn): the Potency result in assay [1], in assay [2] and in assay [3] was “inactive” each time. Besides, the compound was classed as inactive in assay [5], in [6], in [16], in assay [7], in assay [8] and in [9]. Further, the compound was called inactive in [10], in [11], in assay [12], in assay [13], in [14] and in assay [15]. Moreover, in assay [17], the compound was classed as inactive.

For `C=C(C#N)CCC#N`, the Potency result in [1], in assay [2], in assay [3], in assay [4] and in assay [18] was “inactive” each time. Besides, the compound was classed as inactive in assay [5], in [6], in assay [8], in assay [9], in assay [11] and in assay [12]. In addition, the compound was classed as inactive in assay [13], in assay [14], in assay [15] and in assay [17].

As for `CCc1ccc(C(=O)NN(C(=O)c2cc(C)cc(C)c2)C(C)(C)C)cc1`, the Potency result in assay [1] and in assay [2] was “inactive” each time. In addition, in assay [3], the Potency was 0.486 µM (active). Also, the result in [5], in [6], in assay [8], in assay [9], in [10] and in [11] was inactive. Moreover, the call in assay [12], in [13], in assay [14], in [15] and in assay [17] was inactive.

In the case of `O=Cc1ccc2c(c1)OCO2`, the Potency result in assay [1], in assay [2], in assay [3] and in [4] was “inactive” each time. Further, the call in [5], in assay [6], in assay [7], in assay [8], in [9] and in assay [10] was inactive. For the same compound, the compound was classed as inactive in assay [11], in [12], in [13], in assay [14] and in [17].

Consider `C/C=C/C=O`, for which the Potency result in assay [1], in assay [2], in assay [3] and in [18] was “inactive” throughout. In addition, the compound was called inactive in assay [5], in assay [6], in assay [16], in assay [8], in assay [9] and in [10]. In addition, the call in [11], in assay [12], in assay [13], in assay [14] and in assay [17] was inactive.

For the compound `C=COC(C)=O`, the Potency entry in [1], in [2], in assay [3] and in [4] was “inactive” in each case. Moreover, the call in assay [5], in assay [6], in assay [16], in assay [8], in [9] and in assay [11] was inactive. The compound was called inactive in assay [12], in [13], in assay [14] and in assay [15].
